Shown are actives, neighbours in structure and some others; about 7.5% of the full set was active somewhere.
NPC1 promoter act = activators of NPC1 promoter | Potency, µM (highest dose often 9.22 µM), for inactives: at the top dose activation, most hits filed as activators | 320,000 tested, 2.4% active | Huh7 NPC1 promoter luciferase reporter, 24 h; note: % of control where 0% means no effect; nearly all actives have a fitted effect of over 60% in size
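Huh7 reporter cells (NPC1 promoter driving luciferase) are dosed with compound for 24 h at 37 °C, 5% CO2; luciferase detection reagent is then added and luminescence measured after 10 min at ambient temperature.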
SMN2 splice enh = increases expression of the SMN2 splice variant; HEK293 SMN2-luciferase splicing reporter, luminescence, 30-36 h; Potency, µM (highest dose often 46.1 µM), inactives show at the top dose activity change, positive = activation, hits mostly activators; 210,000 tested, 2.8% active; note: % of control where 0% means no effect; nearly all actives have a fitted effect of over 55% in size
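qHTS luciferase splicing reporter: luminescence rises when SMN2 exon 7 is included in transfected HEK293 cells. Compound exposure lasted 30-36 h at 37C, with 4.5 mM final sodium butyrate as control, followed by a ONE-Glo read.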
Rab9 prom act = activates the Rab9 promoter | Huh7 Rab9 promoter-luciferase reporter, luminescence, 24 h | Potency, µM (series often up to 9.22 µM), without a hit: at the highest dose activation, negative = inhibition, most hits filed as activators | 320,000 tested, 2.8% active; note: % of control where 0% means no effect; nearly all actives have a fitted effect of over 60% in size
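Quantitative HTS format; Huh7 Rab9-luciferase reporter cells (1500/well) receive compound 2 h post-plating, incubate 24 h at 37 °C, then get luciferase reagent for 10 min before luminescence reading.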
Luc counter = blocks Kinase-Glo luciferase, a counter-screen artifact; AID 1379; Kinase-Glo luciferase, ATP luminescence, 8 min; Q27757; 200,000 tested, 0.28% active; Potency, µM (top dose mostly 38.3 µM), for the others: top-dose activity change, negative = inhibition, actives largely listed as inhibitors; note: % is set by controls: 0 for no effect and ±100 for the full control effect; nearly all actives have a fitted effect of over 60% in size
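Substrate mix (final 50 mM imidazole pH 7.2, 50 mM KCl, 7 mM MgCl2, 10 uM ATP, 0.01% Tween 20, 0.05% BSA) plus pin-tool compound, then Kinase-Glo detection mix; 8 min ambient, luminescence read.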
ELG1 genotox = inducers of genotoxicity in HEK293T ELG1-luciferase cells. HEK293T ELG1-luciferase reporter, luminescence, 16 h. 330,000 tested, 1.3% active. Potency, µM (top dose mostly 46 µM), inactives show top-dose activity change, positive = activation, actives largely listed as activators; note: % of control where 0% means no effect; nearly all actives have a fitted effect of over 60% in size
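Luminescence read-out: rising ELG1-luciferase signal, reflecting elevated ELG1 protein under genetic stress, flags genotoxic compounds. Cells were treated for 16 hr at 37 °C before ONE-Glo detection.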
FLuc counter = counter-screen for miR-21 project: firefly luciferase inhibitors or activators. 360,000 tested, 6.9% active. P08659. purified FLuc, Km substrates, luminescence inhibition. Potency, µM (titrated, usually from 57.5 µM), for the others: at the top dose activity change, negative = inhibition, hits mostly inhibitors;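 note: plate controls were vehicle for no effect and reference inhibitor for full effect; nearly all actives have a fitted effect of over 55% in size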
Target sequence (P08659 whole entry, looked up): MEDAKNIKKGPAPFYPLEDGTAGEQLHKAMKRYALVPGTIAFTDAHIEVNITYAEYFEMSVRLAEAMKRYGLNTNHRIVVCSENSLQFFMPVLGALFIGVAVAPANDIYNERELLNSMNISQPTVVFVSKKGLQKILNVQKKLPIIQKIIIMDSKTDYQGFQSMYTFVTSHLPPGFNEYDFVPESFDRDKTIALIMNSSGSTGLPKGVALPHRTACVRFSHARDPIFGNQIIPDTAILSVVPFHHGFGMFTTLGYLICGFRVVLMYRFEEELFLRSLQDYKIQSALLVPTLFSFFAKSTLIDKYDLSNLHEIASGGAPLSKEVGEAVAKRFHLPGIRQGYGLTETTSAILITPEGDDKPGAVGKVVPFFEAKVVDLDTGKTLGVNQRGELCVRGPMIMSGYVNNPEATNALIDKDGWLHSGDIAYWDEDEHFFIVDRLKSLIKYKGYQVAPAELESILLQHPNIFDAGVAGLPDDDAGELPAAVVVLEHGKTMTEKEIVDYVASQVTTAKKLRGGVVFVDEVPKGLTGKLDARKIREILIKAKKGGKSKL
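Biochemical qHTS of compounds, final roughly 60 µM downward over six points, against 10 nM purified firefly luciferase using Km concentrations of substrates (10 uM D-luciferin, 10 uM ATP) in Tris acetate pH 7.5 buffer; luminescence output.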
Starred values were filed as active, the others as inactive; ? = inconclusive; . = not tested or not shown; ! = not active in a repeat; [ ] = dose if it differs, or a comment. Calls come from the whole dose curve; as a rule, active = well fitted curve in the direction sought with a large enough effect; inconclusive = small, poorly fitted or top-dose-only effect, or another doubt; inactive = no such curve, though single readings can be large; an effect the other way counts as inactive or inconclusive. Potency is the fitted concentration of half-maximal effect.

SMILES	NPC1 promoter act	SMN2 splice enh	Rab9 prom act	Luc counter	ELG1 genotox	FLuc counter
O=C(Cn1cc(C(=O)c2cccs2)c2ccccc21)Nc1ccc(Br)cc1	.	-35.4%	.	.	.	-5.2%
CCc1ccc(NC(=O)c2noc3c2CCC3)cc1	1µM*	12.6µM*	0.562µM*	-19.7%	0.82µM*	0.675µM*
O=C(Nc1ccccc1C(=O)NC1CC1)c1ccccc1	-5.7%	.	-1.6%	.	2.4%	4.1%
CC1CCN(c2nc3ccc(C(=O)NCCCN4CCCCC4C)cc3s2)CC1 (stereo not drawn)	-18.4%	.	-45.9%	.	?	?
N#Cc1nc(-c2ccccc2F)oc1NCCc1ccccc1	21.0%	-4.2%	20.8%	-2.2%	6.4%	26.9µM*
Cc1sc(N/N=C/c2ccco2)nc1-c1ccccc1	15.9%	-30.1%	29.8%	-0.7%	?	9.53µM*
COc1ccc(/C(N)=N/OC(=O)COc2ccccc2Cl)cc1	6.8%	?	11.0%	-7.4%	?	21.3µM*
O=C(NCCN1C(=O)C2C3C=CC(C3)C2C1=O)Nc1cccnc1 (stereo not drawn)	0.7%	-24.1%	-4.1%	0.1%	3.9%	-3.0%
CCn1cc2nc(SCC(=O)Nc3ccc(OC)c(OC)c3)n(Cc3ccc(OC)cc3)c(=O)c2n1	-0.7%	.	7.7%	.	6.8%	16.9µM*
CCCn1c(=S)[nH]c2sc3c(c2c1=O)CCCC3	0.1%	.	1.7%	.	-15.9%	15.1µM*
Cc1cc(Br)c(NC(=O)COC(=O)CC2CC3CCC2C3)c(Br)c1 (stereo not drawn)	.	.	.	.	0.8%	.
CCCCn1nc(C(=O)N2CCN(S(=O)(=O)c3ccccc3)CC2)c2ccccc2c1=O	-3.5%	.	-3.1%	.	-6.5%	-2.1%
CC(=O)Nc1ccc(N=C(C2=C(O)c3ccccc3C2=O)c2ccccc2)cc1	24.9%	29.7%	?	-2.3%	-12.7%	?
COc1ccc(-c2nc(SCC(=O)Nc3ccc4c(c3)OCCO4)c(-c3ccc(C)cc3)[nH]2)cc1OC	.	-5.4%	.	.	.	?
CC(C)(C)c1ccc(C(=O)NCC(=O)N/N=C/c2ccccc2OCC(=O)O)cc1	0.3%	5.7%	-0.5%	0.8%	4.6%	16.9µM*
COc1cccc(-c2csc(NC(=O)Oc3ccccc3)n2)c1	24.7%	-6.5%	0.9%	-9.0%	21.3%	12µM*
CSc1ccc(CCNC(=O)c2c(C)nn(-c3ccc(F)cc3)c2-n2cccc2)cc1	.	.	.	.	.	0.4%
O=C(/C=C/c1ccco1)Nc1ccc(Oc2ccc(Cl)cc2)cc1	-5.4%	-27.7%	1.0%	-1.7%	-4.8%	-16.8%
O=C(Nc1nnc(-c2ccc(F)cc2)s1)c1ccco1	2.82µM*	.	3.16µM*	.	?	2.69µM*
CN1CCN(c2ccc(NC(=O)COc3ccccc3Cl)cc2)CC1	-0.7%	-14.9%	-2.5%	2.0%	?	?
N#CC1=C(N)Oc2c(oc(CO)cc2=O)C1c1ccsc1 (stereo not drawn)	2.6%	-4.9%	-2.6%[1.84 µM]	3.0%	-2.6%	0.3%
CC(=O)c1sc(NC(=O)c2ccc(Cl)cc2)nc1C	3.16µM*	.	1.41µM*	.	?	?
Cc1ccc(NC(=O)C2CCCN(S(=O)(=O)c3c(C)n[nH]c3C)C2)c(C)c1 (stereo not drawn)	.	-16.2%	.	.	.	1.2%
CCOC(=O)c1ccc(NC(=O)c2ccc3c(c2)C(=O)N(CC2CCCO2)C3=O)cc1 (stereo not drawn)	1.0%	.	-1.6%	.	-8.2%	-11.1%
CCOC(=O)N/N=C1\CCc2ccccc21	26.5%	15.8µM*	29.0%	-13.6%	?	?
SMILES	NPC1 promoter act	SMN2 splice enh	Rab9 prom act	Luc counter	ELG1 genotox	FLuc counter
CN1CCN(c2ccc(-c3cccc(NC(=O)COc4ccc(Cl)cc4)c3)nn2)CC1	2.82µM*	.	2µM*	.	2.06µM*	1.07µM*
O=C(CN1C(=O)/C(=C/c2ccccc2)SC1=S)NC1CCS(=O)(=O)C1 (stereo not drawn)	-8.2%	.	0.0%	.	-0.5%	-17.6%
O=C(Nc1cccc(-c2nc3ccccc3[nH]2)c1)c1c(F)cccc1F	.	10.3%	.	.	.	12µM*
Cc1cccc(-c2cc3c(N=O)c4ccccc4c-3n[nH]2)c1	0.708µM*	3.16µM*	1.26µM*	10µM*	?	0.536µM*
Cc1[nH]n(-c2nc(-c3cccc([N+](=O)[O-])c3)cs2)c(=O)c1C	?	12.6µM*	?	-2.6%	16.0%	4.78µM*
COc1cc(-c2noc(CN3CCN(c4cccc(Cl)c4)CC3)n2)cc(OC)c1OC	.	-3.5%	.	.	.	-2.0%
